Measured values: PubChem BioAssay AID1159580 (chemical genetic matrix, 2015)
The campaign covered roughly 5,500 compounds. About 2,000 (36%) were called active. Roughly 18% stayed inconclusive and do not appear here. Rule as the data show it: active = normalized growth mostly below about 0.91 (no sharp cut-off); inconclusive = no clear call, values can overlap the other calls; inactive = mostly above about 0.92. The list shows a part of the results.

Assay: chemical genetic growth profiling, strain panel (AID 1159580);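 also: tested at 20 µM; growth read once vehicle control cultures reached saturation at 30 °C; 1 = growth at the plate median or of vehicle wells; lower values mean less growth of the strain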
Settings: growth OD

Measured: normalized growth

Nc1ncnc2c1ncn2C1O[C@H](COP(=O)(O)O)[C@@H](O)[C@H]1O (some centres not stated)
active: S. cerevisiae deletion strains, locus YKR001C, strain vps1, active compounds read low 0.581 | S. cerevisiae deletion strains, locus YLR268W, strain sec22, active compounds read low 0.627 | S. cerevisiae deletion strains, locus YLR418C, strain cdc73, active compounds read low 0.471 | S. cerevisiae deletion strains, locus YML032C, strain rad52, active compounds read low 0.417 | S. cerevisiae deletion strains, locus YML124C, strain tub3, active compounds read low 0.829 | S. cerevisiae deletion strains, locus YMR078C, strain ctf18, active compounds read low 0.838 | S. cerevisiae deletion strains, locus YMR223W, strain ubp8, active compounds read low 0.81 | S. cerevisiae deletion strains, locus YNL271C, strain bni1, active compounds read low 0.895 | S. cerevisiae deletion strains, locus YNL307C, strain MCK1, active compounds read low 0.847 | S. cerevisiae deletion strains, locus YNR052C, strain pop2, active compounds read low 0.476 | S. cerevisiae deletion strains, locus YOL147C, strain pex11, active compounds read low 0.516 | S. cerevisiae deletion strains, locus YOR144C, strain elg1, active compounds read low 0.645 | S. cerevisiae deletion strains, locus YOR184W, strain ser1, active compounds read low 0.636 | S. cerevisiae deletion strains, locus YPR163C, strain tif3, active compounds read low 0.725 | S. cerevisiae deletion strains, locus YPR167C, strain met16, active compounds read low 0.858 | S. cerevisiae deletion strains, strain wtn01, active compounds read low 0.866
inactive: S. cerevisiae deletion strains, locus YJR075W, strain HOC1, active compounds read low 1.04 | S. cerevisiae deletion strains, locus YKL009W, strain mrt4, active compounds read low 1.02 | S. cerevisiae deletion strains, locus YKL068W, active compounds read low 0.993 | S. cerevisiae deletion strains, locus YKL085W, strain MDH1 (second series), active compounds read low 1 | S. cerevisiae deletion strains, locus YKL085W, strain MDH1, active compounds read low 1 | S. cerevisiae deletion strains, locus YKL160W, strain elf1, active compounds read low 1 | S. cerevisiae deletion strains, locus YKL190W, strain CNB1, active compounds read low 1.01 | S. cerevisiae deletion strains, locus YKR026C, strain gcn3, active compounds read low 1 | S. cerevisiae deletion strains, locus YKR091W, strain srl3, active compounds read low 0.995 | S. cerevisiae deletion strains, locus YLL001W, strain dnm1, active compounds read low 1.03 | S. cerevisiae deletion strains, locus YLL026W, active compounds read low 1.01 | S. cerevisiae deletion strains, locus YLL041C, strain sdh2, active compounds read low 0.981 | S. cerevisiae deletion strains, locus YLR027C, strain aat2, active compounds read low 1.02 | S. cerevisiae deletion strains, locus YLR039C, strain RIC1, active compounds read low 1.04 | S. cerevisiae deletion strains, locus YLR058C, strain SHM2, active compounds read low 1.02 | S. cerevisiae deletion strains, locus YLR102C, strain apc9, active compounds read low 0.962 | S. cerevisiae deletion strains, locus YLR113W, strain HOG1, active compounds read low 1 | S. cerevisiae deletion strains, locus YLR221C, strain rsa3, active compounds read low 0.969 | S. cerevisiae deletion strains, locus YLR258W, strain gsy2, active compounds read low 0.987 | S. cerevisiae deletion strains, locus YLR262C, strain YPT6 (second series), active compounds read low 1.03 | S. cerevisiae deletion strains, locus YLR262C, strain YPT6, active compounds read low 1.02 | S. cerevisiae deletion strains, locus YLR320W, strain mms22, active compounds read low 0.983 | S. cerevisiae deletion strains, locus YLR330W, strain CHS5, active compounds read low 1.01 | S. cerevisiae deletion strains, locus YLR342W, strain FKS1 (second series), active compounds read low 1.04 | S. cerevisiae deletion strains, locus YLR342W, strain FKS1, active compounds read low 1.02 | S. cerevisiae deletion strains, locus YLR357W, strain rsc2, active compounds read low 1.02 | S. cerevisiae deletion strains, locus YLR370C, strain arc18, active compounds read low 1.01 | S. cerevisiae deletion strains, locus YLR371W, strain rom2, active compounds read low 0.986 | S. cerevisiae deletion strains, locus YLR384C, strain iki3, active compounds read low 1 | S. cerevisiae deletion strains, locus YML016C, strain PPZ1, active compounds read low 1.01 | S. cerevisiae deletion strains, locus YML120C, strain ndi1, active compounds read low 1.01 | S. cerevisiae deletion strains, locus YMR058W, strain fet3, active compounds read low 1.01 | S. cerevisiae deletion strains, locus YMR125W, strain sto1, active compounds read low 0.987 | S. cerevisiae deletion strains, locus YMR129W, active compounds read low 0.994 | S. cerevisiae deletion strains, locus YMR205C, strain PFK2, active compounds read low 1.02 | S. cerevisiae deletion strains, locus YMR231W, strain pep5, active compounds read low 0.999 | S. cerevisiae deletion strains, locus YMR263W, strain SAP30, active compounds read low 1.01 | S. cerevisiae deletion strains, locus YMR307W, strain GAS1, active compounds read low 0.974 | S. cerevisiae deletion strains, locus YNL067W, strain RPL9B, active compounds read low 1.02 | S. cerevisiae deletion strains, locus YNL071W, strain lat1, active compounds read low 0.998 | S. cerevisiae deletion strains, locus YNL128W, strain TEP1, active compounds read low 1.02 | S. cerevisiae deletion strains, locus YNL153C, strain GIM3, active compounds read low 1.01 | S. cerevisiae deletion strains, locus YNL183C, strain NPR1, active compounds read low 0.97 | S. cerevisiae deletion strains, locus YNL209W, strain ssb2, active compounds read low 0.998 | S. cerevisiae deletion strains, locus YNL233W, strain BNI4, active compounds read low 1.01 | S. cerevisiae deletion strains, locus YNL248C, strain rpa49, active compounds read low 0.977 | S. cerevisiae deletion strains, locus YNL250W, strain rad50, active compounds read low 1 | S. cerevisiae deletion strains, locus YNL298W, strain CLA4, active compounds read low 0.918 | S. cerevisiae deletion strains, locus YNL322C, strain KRE1 (second series), active compounds read low 0.991 | S. cerevisiae deletion strains, locus YNL322C, strain KRE1, active compounds read low 1.01 | S. cerevisiae deletion strains, locus YNR049C, strain mso1, active compounds read low 0.994 | S. cerevisiae deletion strains, locus YOL006C, strain TOP1, active compounds read low 1.04 | S. cerevisiae deletion strains, locus YOL012C, strain htz1 0.221 | S. cerevisiae deletion strains, locus YOR001W, strain rrp6, active compounds read low 1.02 | S. cerevisiae deletion strains, locus YOR061W, strain CKA2, active compounds read low 1.01 | S. cerevisiae deletion strains, locus YOR069W, strain VPS5, active compounds read low 1.01 | S. cerevisiae deletion strains, locus YOR070C, strain gyp1, active compounds read low 0.995 | S. cerevisiae deletion strains, locus YOR080W, strain dia2, active compounds read low 1 | S. cerevisiae deletion strains, locus YOR083W, strain WHI5, active compounds read low 0.988 | S. cerevisiae deletion strains, locus YOR106W, strain vam3, active compounds read low 1.03 | S. cerevisiae deletion strains, locus YOR136W, strain idh2, active compounds read low 0.953 | S. cerevisiae deletion strains, locus YOR231W, strain MKK1, active compounds read low 1.01 | S. cerevisiae deletion strains, locus YOR265W, strain rbl2, active compounds read low 1 | S. cerevisiae deletion strains, locus YOR270C, strain vph1, active compounds read low 0.996 | S. cerevisiae deletion strains, locus YOR290C, strain snf2, active compounds read low 0.972 | S. cerevisiae deletion strains, locus YOR316C, strain cot1, active compounds read low 0.969 | S. cerevisiae deletion strains, locus YPL051W, strain arl3, active compounds read low 1.01 | S. cerevisiae deletion strains, locus YPL055C, strain LGE1, active compounds read low 1.07 | S. cerevisiae deletion strains, locus YPL078C, strain atp4, active compounds read low 1.03 | S. cerevisiae deletion strains, locus YPL106C, strain sse1, active compounds read low 0.997 | S. cerevisiae deletion strains, locus YPL240C, strain hsp82, active compounds read low 0.998 | S. cerevisiae deletion strains, locus YPL241C, strain CIN2, active compounds read low 1.01 | S. cerevisiae deletion strains, locus YPL256C, strain CLN2, active compounds read low 0.995 | S. cerevisiae deletion strains, locus YPR119W, strain clb2, active compounds read low 0.935 | S. cerevisiae deletion strains, locus YPR141C, strain kar3, active compounds read low 0.995 | S. cerevisiae strains, strain wild type, active compounds read low 1.02
